GPR7 antagonist – human neuropeptides B/W receptor 1 antagonism; P48145; GPR7-expressing cells, fluorescence antagonist assay; inhibition, % at 4.4 µM; 290,000 tested, 1.1% active; AID 1861; in the data active = inhibition above about 16%, passing the limit was not always enough;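 note: cells stimulated with the agonist NPW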
CHT inh – inhibitors of human choline transporter CHT | CHT-expressing cells, membrane potential dye, choline response; active compounds read low | B-score at 10 µM | 310,000 tested, 0.86% active;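 active = B-score over 3 SD under the library average, and starting fluorescence ratio not unusually high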;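 note: choline stimulus applied at its EC90 after an EC20 pre-addition; B-score computed on integrated fluorescence ratio after choline addition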
Kir21 inh – Kir2.1 (mouse) channel inhibition; P35561; HEK293-Kir2.1, FluxOR thallium flux fluorescence; active compounds read low; B-score at 10 µM; 310,000 tested, 0.85% active;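 active = fluorescence ratio B-score at or below minus 3 SD of library scores, with starting-brightness B-score within 2 SD, cut at about -4.2 in these data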;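 note: channel flux triggered by added potassium and thallium sulfate stimulus; B-score of peak minus minimum fluorescence over baseline after thallium stimulus; more negative B-score means stronger Kir2.1 block with less thallium influx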
Target sequence (P35561 whole entry, looked up): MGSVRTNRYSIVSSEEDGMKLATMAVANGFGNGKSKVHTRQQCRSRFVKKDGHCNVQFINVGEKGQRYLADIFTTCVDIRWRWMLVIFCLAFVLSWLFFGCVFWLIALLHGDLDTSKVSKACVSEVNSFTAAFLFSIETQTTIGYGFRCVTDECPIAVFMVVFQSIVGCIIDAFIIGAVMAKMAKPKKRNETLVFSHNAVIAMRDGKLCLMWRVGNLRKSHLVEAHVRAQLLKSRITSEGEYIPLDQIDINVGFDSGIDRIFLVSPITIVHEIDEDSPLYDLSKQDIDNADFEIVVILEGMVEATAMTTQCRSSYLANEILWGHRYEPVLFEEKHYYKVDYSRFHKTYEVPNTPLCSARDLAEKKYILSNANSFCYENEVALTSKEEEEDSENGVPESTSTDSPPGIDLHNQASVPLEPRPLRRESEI
TMEM16A act – activates or potentiates the mouse TMEM16A chloride channel; AID 623877; HEK293 TMEM16A/YFP-H148Q/I152L, iodide quench fluorescence; active compounds read low; B-score at 10 µM; 340,000 tested, 0.3% active; Q8BHY3;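 active = fluorescence-ratio B-score plate-corrected deviation score at least 3 library SD below zero, with starting fluorescence score within 5 deviations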;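 note: channel opened by trigger with iodide after compound preincubation; score built on the fluorescence ratio of max minus min over baseline; more negative score means more quench and so TMEM16A activation or potentiation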
CHT allo act – allosteric activators of human choline transporter CHT | Q9GZV3 | CHT-expressing cells, membrane potential dye, choline EC20; active compounds read high; LV-AA mutant CHT in HEK293 cells | B-score at 10 µM | 310,000 tested, 0.49% active | AID 488977;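 active = initial fluorescence not abnormally high and integrated response B-score, plate-corrected, over 3 SD above library mean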
ANO1 block – mouse TMEM16A channel inhibition, primary screen; HEK293 TMEM16A/YFP iodide influx fluorescence, ionomycin; AID 588511; 310,000 tested, 1.2% active; normalized B-score (activity score, 25-100; higher = stronger inhibition) at 10 µM;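 active = ratio plate-corrected score three or more library SD toward inhibition, starting fluorescence score within five deviations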;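 note: score derived from kinetic fluorescence span divided by baseline fluorescence per well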
GPR7 antag conf – confirmation of human GPR7 antagonists. 2,400 tested, 52% active. inhibition, % at 4.4 µM. GPR7-expressing cells, calcium fluorescence antagonist mode. shares compounds with GPR7 antagonist; in the data active = inhibition above about 24%;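 note: stimulated with the GPR7 agonist NPW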
MCHR1 antagonist – counter-screen for GPR7 antagonists: antagonists of human MCHR1. shares compounds with GPR7 antagonist. MCHR1-expressing cells, fluorescence antagonist assay. 2,400 tested, 62% active. AID 2148. inhibition, % at 4.4 µM; in the data active = inhibition above about 22%
Large screens that a line does not name were inactive (follow-up assays come after a bar, where shown). The list is not random: actives were taken first. Their share in the collection is about 3.7%.

Cc1ccc(NC(=O)C2CCN(S(=O)(=O)c3ccc4c(c3)NC(=O)C(C)S4)CC2)cc1Cl (stereo not given)	GPR7 antagonist 38 | GPR7 antag conf 69 | MCHR1 antagonist 75
COc1ccc(NC(=O)c2ccc3c(c2)C(=O)N(Cc2ccncc2)C3=O)cc1S(N)(=O)=O	none (no result: GPR7 antagonist, CHT inh, Kir21 inh, CHT allo act, ANO1 block)
COC(=O)[C@@]1(Cc2ccccc2)[C@H]2c3cc(C(=O)N4CCCC4)n(Cc4ccsc4Br)c3C[C@H]2CN1C(=O)c1ccccc1	GPR7 antagonist 46 (no result: Kir21 inh, TMEM16A act) | GPR7 antag conf 37 | MCHR1 antagonist 26
CC(=O)Nc1nn(C)c2nc(C)cc(C)c12	none
C=CCn1c(SCc2ccc(Cl)cc2)nc2c1c(=O)[nH]c(=O)n2C	none
O=C(O)c1cc(-c2c[nH]c3ccccc23)nc2cc3ccccc3cc12	none
COCCCn1c(SCc2ccc(OC)cc2)nc2cc(OC)c(OC)cc2c1=N	none
CCc1ccc(/C=C2/Sc3ccccc3N(CC(=O)NCCCN3CCOCC3)C2=O)cc1	GPR7 antagonist 25 | GPR7 antag conf inactive | MCHR1 antagonist inactive
O=C(CNS(=O)(=O)c1ccc([N+](=O)[O-])cc1)N/N=C/c1ccc(O)cc1O	GPR7 antagonist 41 | GPR7 antag conf 64 | MCHR1 antagonist 44
COc1ccc(C2/C(=C(/O)c3ccc4c(c3)CC(C)O4)C(=O)C(=O)N2CCN2CCOCC2)cc1OC (stereo not given)	none (no result: CHT inh, CHT allo act, ANO1 block)
C(CNC1C2CC3CC(C2)CC1C3)CN1CCOCC1 (stereo not given)	none
COc1cc2ccc3c(CCN(C)C)cc(OC)c(OC)c3c2cc1OC	none
CC12CCC(C(=O)Nc3nc4ccc(Br)cc4s3)(OC1=O)C2(C)C (stereo not given)	none
Cc1cccc(N2CCN(C(=O)C3CCN(c4ncnc5c4nc4n5CCCCC4)CC3)CC2)c1C	GPR7 antagonist 27 | GPR7 antag conf 25 | MCHR1 antagonist 61
CC1CCC(C(C)C)C(OC(=O)Cn2c(-c3ccccc3)[n+](C)c3ccccc32)C1 (stereo not given)	GPR7 antagonist 86, Kir21 inh -7.6, ANO1 block 100 | GPR7 antag conf 92 | MCHR1 antagonist 83
O=C(NCCc1ccccc1)c1ccc(CS(=O)(=O)c2ccc(Br)cc2)o1	none
O=C(CNS(=O)(=O)c1ccc([N+](=O)[O-])cc1)N/N=C\c1ccc(O)cc1	GPR7 antagonist 41 | GPR7 antag conf 46 | MCHR1 antagonist 34
COC(=O)N(NC(=O)C(O)(c1ccccc1)c1ccccc1)c1ccccc1	GPR7 antagonist 26 | GPR7 antag conf inactive | MCHR1 antagonist 27
O=C(CN1C(=O)/C(=C\c2cccc(Cl)c2)Sc2ccccc21)NCCCN1CCOCC1	GPR7 antagonist 25 | GPR7 antag conf 26 | MCHR1 antagonist 36
OCC1(Cc2ccc(Cl)cc2)CCN(CCCc2ccccc2)CC1	GPR7 antagonist 26 | GPR7 antag conf 37 | MCHR1 antagonist 31
CCN(CC)S(=O)(=O)c1cc(C(=O)OC)ccc1Cl	GPR7 antagonist 37 | GPR7 antag conf inactive | MCHR1 antagonist inactive
CCCCCC1CC(CC(=O)Nc2ccc([N+](=O)[O-])cc2)OC1=O (stereo not given)	GPR7 antagonist 25 | GPR7 antag conf inactive | MCHR1 antagonist 42
CC(C)(C)OC(=O)C(C1NC(C(=O)O)C(C)(C)S1)N1C(=O)c2ccccc2C1=O (stereo not given)	none (no result: GPR7 antagonist, CHT inh, Kir21 inh, CHT allo act, ANO1 block)
CSc1ccccc1C(=O)NC1CCCc2ccccc21 (stereo not given)	none
Cc1ccc(N/C(N)=N/c2nc(C)cc(C)n2)cc1	GPR7 antagonist 75 | GPR7 antag conf 64 | MCHR1 antagonist 73
O=S(Cc1ccccc1)Cc1ccccc1	none (no result: GPR7 antagonist, CHT inh, Kir21 inh, CHT allo act, ANO1 block)
C=CCN(C(=O)C1CC(=O)N(C2CCCC2)C1)c1nc(-c2ccc(S(C)(=O)=O)cc2)cs1 (stereo not given)	none (no result: GPR7 antagonist, CHT inh, Kir21 inh, CHT allo act, ANO1 block)
CCCN(C(=O)c1ccco1)c1nnc(-c2ccccc2C)s1	none
Cc1ccc(NC(=O)C2CCN(S(=O)(=O)c3ccc4c(c3)C(C)(C)C(=O)N4C)CC2)c(C)c1	GPR7 antagonist 30 | GPR7 antag conf inactive | MCHR1 antagonist inactive
O=C(CCN1C(=O)c2ccccc2C1=O)Nc1ccc2c(c1)OCCO2	GPR7 antagonist 23 | GPR7 antag conf inactive | MCHR1 antagonist inactive
O=C(O)c1ccc(CNC(=O)C23CC4CC(CC(C4)C2)C3)cc1	none
CS(=O)(=O)c1ccc(C(=O)OCc2nnc(-c3ccc(Cl)cc3)o2)cc1[N+](=O)[O-]	GPR7 antagonist 35, ANO1 block 25 | GPR7 antag conf 88 | MCHR1 antagonist 78
CCN(CC)S(=O)(=O)c1ccc(N2CCCC2)c(NC(=O)Cc2c(F)cccc2Cl)c1	GPR7 antagonist 31 | GPR7 antag conf 44 | MCHR1 antagonist 41
Cc1nn(-c2ccccc2)c(Cl)c1CN(C(=O)CCl)c1ccc(Cl)cc1	GPR7 antagonist 95 | GPR7 antag conf 99 | MCHR1 antagonist 100
CCOCCn1c(CN2CCN(c3cccc(Cl)c3)CC2)nc2c1c(=O)n(C)c(=O)n2C	none
CCOC(=O)c1sc(NC(=O)CSc2nc(C)cc(C)n2)c(C#N)c1C	none
CNc1snc(C)c1C(=O)OCC(=O)NCc1ccccc1OC	none (no result: GPR7 antagonist, CHT inh, Kir21 inh, CHT allo act, ANO1 block)
O=C(NCC1(c2ccccc2)CCCC1)c1ccccc1	none
COc1cccc(CNCCO)c1OCc1ccccc1Cl	none
CC1(C)CC(C(CC(=O)N2CCCC2)Cc2ccccc2)CCO1 (stereo not given)	GPR7 antagonist 23 | GPR7 antag conf inactive | MCHR1 antagonist inactive
O=C(Cn1cccc1C(=O)c1ccccc1)NCc1cccc(Cl)c1	none
C=CCNC(=O)c1sccc1Oc1ccc(F)cc1[N+](=O)[O-]	none
CCn1c(NC(=O)c2ccc(C)cc2)c2ccccc2nc1=O	GPR7 antagonist 32 | GPR7 antag conf inactive | MCHR1 antagonist inactive
CC(=O)c1ccc(NC(=O)c2ccccc2-c2ccccc2C(=O)O)cc1	GPR7 antagonist 27 | GPR7 antag conf inactive | MCHR1 antagonist inactive
CC(=O)O[C@@H]1C[C@H]2C(C)(C)C(=O)C=C[C@]2(C)[C@H]2CC[C@@]3(C)[C@H](c4ccoc4)OC(=O)[C@H]4O[C@]43[C@@]21C	GPR7 antagonist 28 | GPR7 antag conf 42 | MCHR1 antagonist inactive
Cc1ccc(S(=O)(=O)N(c2cccc(C(F)(F)F)c2)C2C=CS(=O)(=O)C2)cc1 (stereo not given)	GPR7 antagonist 23 | GPR7 antag conf inactive | MCHR1 antagonist inactive
COC(=O)c1ccc(CSCc2ccc(C#N)cc2)cc1	GPR7 antagonist 48 (no result: TMEM16A act) | GPR7 antag conf 55 | MCHR1 antagonist 56
O=[N+]([O-])c1ccc(Nc2ccc(F)cc2)nc1	none

Screening results: PubChem, several laboratories
